Assay results taken from the supplement of paper PMC9694430.

system: LOC_OS07G06570-cb004; assay: thermal shift delta Tm vs DMSO control; higher = stronger stabilization (binding); details: 12.5 µM; protein concentration 2 µM
Outline: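 Thermal shift values come from differential scanning fluorimetry on purified rice kinase domains made in E. coli, with melting temperatures obtained from Boltzmann fits. Samples of 19.5 μl held 2 μM kinase, 100 mM potassium phosphate pH 7.5, 150 mM NaCl, 10% glycerol, 5 × SYPRO Orange and compound in DMSO, and were heated from 25°C to 95°C at 0.05°C/s. Each shift is a triplicate mean relative to the DMSO-only protein sample.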
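Further: purified Escherichia coli-expressed rice kinase domain construct.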

SMILES | thermal shift delta Tm [°C]
CN1CCN(c2cccc(Nc3nc4c(-c5ccc(S(C)(=O)=O)cc5)cccn4n3)c2)CC1 | 0.46
C[C@@H](NC(=O)c1ncnc(N)c1Cl)c1ncc(C(=O)Nc2cc(C(F)(F)F)c(Cl)cn2)s1 | 1.4
N#CC(=C(/N)Sc1ccccc1N)/C(C#N)=C(\N)Sc1ccccc1N | -0.22
Cc1cc(Nc2cc(N3CCN(C)CC3)nc(/C=C/c3ccccc3)n2)n[nH]1 | 1.23
OCCn1cc(-c2ccc3c(c2)CC/C3=N\O)c(-c2ccncc2)n1 | 0.92
COc1cc2c(c(OC)c1OC)-c1c(cc3c(c1OC)OCO3)CC(C)C(C)C2 (configuration not stated) [Schisandrin B (Sch B)] | 1.21
COc1cc(N2CCN(C)CC2)ccc1Nc1nccc(-c2cn(C)c3cnccc23)n1 | 1.53
CN(c1ccccc1CNc1nc(Nc2ccc3c(c2)CC(=O)N3)ncc1C(F)(F)F)S(C)(=O)=O | 1.23
CNC(=O)c1ccc(Nc2ncc(C(F)(F)F)c(NCc3nccnc3N(C)S(C)(=O)=O)n2)cc1 | 0.66
O=C(O)c1ccc2c3c1cccc3c(=O)n1c3ccccc3nc21 | 0.54
Cc1nc(Nc2n[nH]c3c2CN(C(=O)N[C@H](CN(C)C)c2ccccc2)C3(C)C)c2sccc2n1 | 1.67
C[C@H]1[C@H](C)CC[C@]2(C(=O)O)CC[C@]3(C)C(=CC[C@@H]4[C@@]5(C)C[C@@H](O)[C@H](O)[C@@](C)(CO)[C@@H]5CC[C@]43C)[C@H]12 [Asiatic Acid] | 0.82
COc1ccc(-c2cc3nccn3c(Nc3ncccc3C(N)=O)n2)cc1OC | 0.73
O=C(NCc1ccccc1)c1csc(Nc2ccncn2)n1 [Thiazovivin] | 0.66
COc1cc(Nc2ncc(F)c(Nc3ccc4c(n3)NC(=O)C(C)(C)O4)n2)cc(OC)c1OC [R406 (free base)] | 0.75
Cc1ccc(S(=O)(=O)/C=C/C#N)cc1 | 1.13
O=c1c(O)c(-c2ccc(O)c(O)c2)oc2cc(O)cc(O)c12 [Quercetin] | -0.26
C[C@H]1CNC(=O)c2cnn3ccc(nc23)N[C@H](C)c2cc(F)ccc2O1 | 1.57
C[C@@H](Nc1cc(F)cc(F)c1)c1cc(C(=O)N(C)C)cc2c(=O)cc(N3CCOCC3)oc12 | 1.06

SMILES | thermal shift delta Tm [°C]
Nc1cccc(-c2cc3c(Oc4cccc(O)c4)ncnc3[nH]2)c1 | 1.36
CC[C@H](CO)Nc1nc(NCc2ccccc2)c2ncn(C(C)C)c2n1 [Roscovitine (Seliciclib,CYC202)] | 0.88
CCn1c(=O)c(-c2ccc(Cl)cc2Cl)cc2cnc(Nc3ccc(N4CCNCC4)c(F)c3)nc21 | 1.3
Cc1c[nH]c2nc(Nc3ccc(N4CCN(C)CC4)c(F)c3)nc(-c3cccc(CC#N)c3)c12 | 2.22
N#C/C(=C(/N)Sc1ccc(N)cc1)c1ccccc1C(F)(F)F | 0.09
FC(F)(F)c1ccc(CNc2ccc(Cc3c[nH]c4ncc(Cl)cc34)cn2)cn1 [Pexidartinib (PLX3397)] | 0.14
COc1cc(N2CCC(N(C)C)CC2)ccc1Nc1ncc(Cl)c(Nc2ccccc2P(C)(C)=O)n1 | 1.14
CCN(CC)CCNC(=O)c1c(C)[nH]c(/C=C2\C(=O)Nc3ccc(F)cc32)c1C [Sunitinib Malate] | 0.48
CCC(=O)Nc1cccc(Oc2nc(Nc3ccc(N4CCN(C)CC4)cc3OC)ncc2Cl)c1 | 0.81
Cn1c(Nc2ccc(C(F)(F)F)cc2)nc2cc(Oc3ccnc(-c4ncc(C(F)(F)F)[nH]4)c3)ccc21 | 1.82
CCOc1cc(N2CCC(O)CC2)ccc1Nc1ncc2c(n1)N(C)c1ccccc1C(=O)N2C | 1.48
O=C(O)c1ccc(Nc2ncc3c(n2)-c2ccc(Cl)cc2C(c2c(F)cccc2F)=NC3)cc1 | 0.4
C[C@@H]1CN(C(=O)c2ccc(NC(=O)c3cc(O[C@H](C)c4c(Cl)ccc(F)c4Cl)c(N)nn3)cc2)C[C@H](C)N1 [Ensartinib (X-396)] | 0.36
COc1ccc(F)c(F)c1C(=O)c1cnc(NC2CCN(S(C)(=O)=O)CC2)nc1N | 0.61
N#Cc1cnc(Nc2cc(NC[C@H]3CNCCO3)c(C(F)(F)F)cn2)cn1 | 1.08
O=c1nc(N2CCOCC2)oc2c(-c3cccc4c3sc3ccccc34)cccc12 | 0.14
Cc1nc(Nc2ncc(C(=O)Nc3c(C)cccc3Cl)s2)cc(N2CCN(CCO)CC2)n1 [Dasatinib] | 1.03
Cc1cc(Nc2cc(N3CCN(C)CC3)nc(/C=C/c3ccccc3)n2)n[nH]1 [ENMD-2076 L-(+)-Tartaric acid] | 1.73
